Shown are actives, neighbours in structure and some others; about 12% of the full set was active somewhere.
VP16 counter: counter-screen for ROR gamma inhibitors: Gal4-VP16 reporter. AID 2546. Potency, µM (top dose mostly 53.6 µM), without a hit: at the top dose activity, negative = inhibition, most hits filed as inhibitors. Drosophila S2 Gal4-VP16 UAS-luciferase, luminescence, 20 h. 310,000 compounds, 3.5% hits;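 further: Gal4-VP16 expression switched on by copper sulfate through the metallothionein promoter; nearly all actives have a fitted effect of over 50% in size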
RORg inh: inhibitors of mouse ROR gamma transcriptional activity. P51450. Drosophila S2 Gal4-RORgamma UAS-luciferase reporter, 20 h. Potency, µM (doses to about 53.6 µM), for inactives: at the highest dose activity change, negative = inhibition, most hits filed as inhibitors. 310,000 compounds, 5.4% hits. AID 2551; further: nearly all actives have a fitted effect of over 60% in size
Target sequence (P51450 whole entry, looked up, the tested form may be a part): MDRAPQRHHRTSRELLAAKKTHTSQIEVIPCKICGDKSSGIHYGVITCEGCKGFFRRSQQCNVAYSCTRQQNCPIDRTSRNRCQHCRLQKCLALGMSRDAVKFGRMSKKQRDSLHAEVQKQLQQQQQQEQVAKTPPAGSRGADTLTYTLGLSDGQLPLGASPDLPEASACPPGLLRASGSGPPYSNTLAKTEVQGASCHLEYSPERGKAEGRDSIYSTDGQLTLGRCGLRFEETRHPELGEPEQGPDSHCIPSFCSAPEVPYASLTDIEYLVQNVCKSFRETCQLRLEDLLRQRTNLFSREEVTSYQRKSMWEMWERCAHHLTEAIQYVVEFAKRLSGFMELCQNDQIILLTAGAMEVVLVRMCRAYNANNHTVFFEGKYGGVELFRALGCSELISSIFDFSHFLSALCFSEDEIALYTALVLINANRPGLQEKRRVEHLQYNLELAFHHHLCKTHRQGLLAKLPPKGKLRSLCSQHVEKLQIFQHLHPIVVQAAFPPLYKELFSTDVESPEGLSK
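Stable Schneider cell line, Gal4 DNA-binding domain fused to ROR gamma, UAS-luciferase. Cmpd 1 hr RT → CuSO4 700 uM final → 20 hr RT → luciferase reagent 10 min → luminescence.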
Sfp PPTase inh: blocks B. subtilis Sfp PPTase activity. Q9F4F7. Biochemical Sfp PPTase activity, qHTS. Potency, µM, inactives show largest response in the series, negative = inhibition, hits mostly inhibitors. 310,000 compounds, 3.5% hits. AID 1490;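 further: the enzyme is Sfp with the accession as filed and its product quenches rhodamine fluorescence; 0% = enzyme reaction without inhibitor and -100% = no enzyme wells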
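Sfp 15 nM + cpd, 15 min RT; start w/ rhodamine-CoA 5 uM, BHQ-2-YbbR 12.5 uM (final); 50 mM Hepes pH 7.6, 10 mM MgCl2, 0.01% NP-40, 0.01% BSA; read 525/598 nm at 0 and 30 min.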
PLK1 PBD inh: inhibitors of human PLK1 polo-box domain binding; Potency, µM, inactives show max response, negative = inhibition, actives largely listed as inhibitors; P53350; 360,000 compounds, 2.8% hits; Plk1 PBD binding of FITC phosphopeptide, fluorescence polarization; further: series mostly up to about 57 µM; nearly all actives have a fitted effect of over 65% in size
ALDH1A1 block: inhibitors of human aldehyde dehydrogenase 1A1. AID 1030. Purified ALDH1A1, NADH fluorescence, propionaldehyde substrate. 220,000 compounds, 7.3% hits. Potency, µM (top dose mostly 75.3 µM), inactives show at the top dose activity, negative = inhibition, usual class: inhibitors. P00352; active means well fitted inhibition curve with a large enough effect, not every such curve was filed as active; inconclusive means small, poorly fitted or top-dose-only effect, or another doubt; inactive means no such curve, though single readings can be large or run the other way;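 further: plate controls were no enzyme wells and a reference inhibitor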
Starred values were filed as active, the others as inactive; ? = inconclusive; · = no result shown; [ ] = dose if it differs, or a comment. Unless noted, the call rests on the fitted dose curve; in most records, active means well fitted curve in the direction sought with a large enough effect; inconclusive means small, poorly fitted or top-dose-only effect, or another doubt; inactive means no such curve, though single readings can be large; an effect the other way counts as inactive or inconclusive. Unless noted, on the % scale 0 is the no-effect control and ±100 the full control effect; potency means the concentration at half of the fitted maximal effect.

SMILES	VP16 counter	RORg inh	Sfp PPTase inh	PLK1 PBD inh	ALDH1A1 block
CCCc1c(C(=O)N/N=C(\CC)c2ccccc2)nnn1-c1nonc1N	·	·	·	-4%	·
COc1ccc(-c2c(NC(=O)c3ccco3)oc3ccccc3c2=O)cc1OC	-9%	-4%	13%	9%	·
Cc1[nH]n(C(N)=S)c(=O)c1N=Nc1cc(C(F)(F)F)ccc1Cl	?	0.56µM*	11%	?	·
c1ccc(CO[C@H]2NCCN2Cc2ccccc2)cc1	·	·	·	·	14%[13.5 µM]
CNC(=S)NNC(=O)c1ccccc1Br	?	13µM*	-21%	-9%	?
O=C(NNc1cccc(Cl)n1)Nc1cccc(C(F)(F)F)c1	-5%	?	-1%	-6%	20µM*
Cc1ccc(N=Nc2ccc(O)c3ncccc23)cc1C	0.5µM*	0.14µM*	6%	-5%	2%
C=CCC(Nc1ccco1)c1ccccc1 (configuration not stated)	18µM*	4%	-31%	-7%	22µM*
CC(c1ccccc1)n1cnc2ccccc21 (configuration not stated)	-12%	13µM*	4%	-9%	-18%
CC/C(=N\NC(=S)NC(C)C)c1ccc(OC)c(OC)c1	10µM*	4.5µM*	-18%	?	?
COc1ccc(C(=O)COC(=O)c2cc(S(=O)(=O)N3CCCCC3)ccc2N2CCOCC2)c(OC)c1	·	·	·	0%	·
Cc1ccc(C)c(C(=O)CSc2n[nH]c(C(C)C)n2)c1	1%	-6%	-7%	?	-5%
COc1ncc2nc(C)c(=O)n(Cc3ccc(F)cc3)c2n1	14%	28%	20%	·	-1%
CCN/N=C(\Cc1nc2ccccc2[nH]1)c1ccccc1	-15%	?	7%	-22%	?
CCCC[C@H](NC(=O)[C@H](CC(C)C)NC(=O)CNC(=O)[C@@H](NC(=O)[C@H](Cc1ccccc1)NC(=O)[C@H](CO)NC(=O)[C@@H](N)CC(=O)O)C(C)C)C(N)=O	-1%	14%	-3%	·	·
Cc1cccnc1Nc1nc(-c2ccc(O)cc2O)cs1	?	6.3µM*	45µM*	19µM*	?
OC(CNc1ncnc2sccc12)c1ccccc1 (configuration not stated)	6.3µM*	?	8%	-4%	·
CC(C)[C@@H](CC(=O)N[C@@H]1CCNC[C@H]1C(=O)N[C@H](CC(=O)N[C@@H](CCC(=O)O)CC(=O)O)Cc1ccccc1)NC(=O)C[C@H](Cc1c[nH]c2ccccc12)NC(=O)[C@@H]1CNCC[C@H]1N	-10%	7%	-22%	·	4%
O=C(NCc1ccc(F)cc1)c1cc(-c2cccs2)on1	-5%	12%	45µM*	-5%	?
O=S(=O)(c1ccccc1)N1CCC2(CCN(Cc3ccccc3)CC2)CC1	-1%	-6%	11%	·	2%
CN(C)S(=O)(=O)c1ccc(NC(=O)Cn2nc(-c3ccc4c(c3)OCCO4)ccc2=O)cc1	·	·	·	-22%	·
CC(=O)Nc1ccccc1C(F)(F)F	2%	0%	19%	5%	·
N#CC1=C(N)Oc2n[nH]c(-c3cccnc3)c2C1c1ccc([N+](=O)[O-])o1 (configuration not stated)	?	6.3µM*	5%	?	-3%
C=C(CC(=O)O)C(=O)O (tested in a mixture with another compound)	·	·	·	·	-2%[13.5 µM]
Cc1ccc(C(=O)CSC2=C(C#N)C(c3ccco3)CC(=O)N2)c(C)c1 (configuration not stated)	25%	9%	50µM*	-22%	?
SMILES	VP16 counter	RORg inh	Sfp PPTase inh	PLK1 PBD inh	ALDH1A1 block
COc1cc2[nH]c(=S)n(C3CCCC3)c(=O)c2cc1OC	2.8µM*	4.5µM*	6%	-10%	?
Cc1ccc(C[C@@H](NS(=O)(=O)c2ccc(C(=O)O)cc2)C(=O)O)cc1	-1%	-12%	13%	·	·
O=C(Nc1ccccc1)C1=C[C@@H](C2CCCCC2)C[C@@H](OCc2ccc(CO)cc2)O1	-6%	7%	28%	-5%	4.5µM*
Cc1cccc(Nc2nc(-c3ccccn3)cs2)n1	2.5µM*	1.6µM*	?	-2%	?
COc1ccc2[nH]cc(CCNc3ccnc(-c4ccccc4C)n3)c2c1	-4%	26%	-29%	·	?
Nn1c(C2COc3ccccc3O2)n[nH]c1=S (configuration not stated)	20%	-35%	7.1µM*	17µM*	4.5µM*
CCOC(=O)C1(C)CCCN(C(=O)c2cccnc2)C1 (configuration not stated)	·	·	·	-12%	·
Cc1nc2cnc(Oc3cccc(Cl)c3)nc2n(Cc2ccc(F)cc2)c1=O	-7%	?	0%	·	?
CCOC(=O)c1c(C)[nH]c(C(=O)CN2C(=O)NC3(CCCC3)C2=O)c1C	9%	21%	-3%	-1%	-11%
O=C1/C(=C/c2ccc(N3CCCC3)cc2)NC(=S)N1C1CC1	11µM*	7.1µM*	-4%	54%	16µM*
O=C(Nc1nnc(SCc2ccc(Cl)cc2)s1)c1ccco1	0%	-7%	6%	3µM*	1%
Cc1nc(C(=O)NNC(=O)c2c(-c3c(Cl)cccc3Cl)noc2C)cs1	8.9µM*	2.8µM*	20%	-12%	·
CC(=O)Nc1ccc(N2C(=O)CSC2c2ccccc2[N+](=O)[O-])cc1 (configuration not stated)	-1%	-9%	10%	?	-15%
C[C@H](CO)N1C[C@H](C)[C@@H](CN(C)Cc2ccc(-c3ccccc3)cc2)Oc2c(NC(=O)Nc3ccc4c(c3)OCO4)cccc2C1=O	·	·	·	-7%	·
Cc1ccc(C(=O)C[n+]2cc(-c3ccc(C)cc3)n3c2CCCCC3)cc1	5µM*	?	3%	-4%	5%
CCc1nc2c(OCCOc3ccc(F)cc3)cccn2c1N(C)C(=O)c1ccc(OC)cc1	·	·	·	-7%	·
NC(COCc1ccccc1)c1csc(Nc2ccc(C(=O)NCCO)cc2)n1 (configuration not stated)	·	·	·	4%	·
CCNC(=O)CSc1nnc(-c2cccc(S(=O)(=O)N(CC)CC)c2)n1CCc1ccccc1	3%	25%	8%	21µM*	4%
O=c1c(C(c2ccc(Br)cc2)c2c(O)nc3n(c2=O)CCCS3)c(O)nc2n1CCCS2	14%	-12%	?	?	-8%
Cc1ccc(S(=O)(=O)NN=CC2(c3ccccc3)CC2)cc1	·	·	·	4%	·
C/C(=N\Nc1nc(C)c(C)s1)c1ccc([N+](=O)[O-])cc1	?	11µM*	?	-24%	13µM*
Cn1c(SCC(=O)Nc2ccc3nc(SCC(=O)N4CCCC4)sc3c2)nnc1-c1ccccc1	-14%	41%	-22%	?	22µM*
Clc1ccc(Sc2ccccn2)cc1	4%	?	-4%	-8%	·
NC(Cc1ccc(Cl)cc1)c1csc(Nc2ccc(C(F)(F)F)cn2)n1 (configuration not stated)	·	·	·	-11%	·
N#Cc1c(-c2ccccc2Cl)c2c([nH]c1=O)-c1ccccc1OC2	-1%	-17%	4%	?	·
COc1cc(C(=O)Oc2c(CN3CCOCC3)cc(Cl)c3cccnc23)cc(OC)c1OC	2.5µM*	4.5µM*	6%	-9%	11%
O=C(N/C(=N\O)c1ccccc1)Nc1ccc(Cl)cc1	-9%	?	2%	-14%	?
